Holding throughout (test): NCI-60 one-dose screen, 48 h (100 = growth as untreated, 0 = no growth, -100 = all killed)
Details in all cases: 10 µM unless noted

For experiment [1], the system named is DU-145 prostate.
Experiment [2] relates to K-562 leukemia.
Experiment [3] deals with MALME-3M melanoma.
In experiment [4] the test system is MDA-MB-231 breast.
Experiment [5] has as its system RXF 393 renal.
The test system of experiment [6] is SF-268 CNS.
Experiment [7] concerns SF-295 CNS.
In experiment [8] the test system is SF-539 CNS.
Experiment [9] concerns UACC-257 melanoma.
Experiment [10] relates to M14 melanoma.

Consider 11 molecules from PubChem BioAssay (NCI).

This is part of a sample that, as a whole, favours compounds with a hit. Of some 83,000 tested, about 20% had one in any assay.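 How to read the values: 0–100, growth inhibition (40 = 60% inhibited); 0, no net growth; -100 to 0, cell death (-40 = 40% of starting cells died; -100 = all dead).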 Values without a mark were called inactive. Active and inactive are the calls of the source. The calls were made as follows: active = growth percent below 10; inactive = the rest.

As for `COc1ccc2c(c1)c(-c1nc(-c3cn(C)c4ncccc34)cs1)cn2CCN`, the growth in experiment [1] is 69.6%; in [2] it was 68.6%; in [3], 105%; in experiment [4], 63.3%; in experiment [5], 96.1%; in [6] it was 95.8%. Also, the growth is 99.1% in [7], 89.1% in experiment [8], 98.3% in experiment [9] and 97.3% in [10].

Turning to `COc1ccc2c(c1)c(-c1nc(-c3c[nH]c4ncccc34)cs1)cn2CCNC(=O)OC(C)(C)C`, the growth was 89.3% in [1]; 62.4% in experiment [2]; 103% in [3]; 53.2% in experiment [4]; 83.1% in experiment [5]; 83.5% in [6]. Also, the growth is 85.1% in experiment [7], 66.5% in experiment [8], 98.5% in [9] and 69.3% in experiment [10].

Turning to `CC(=O)OC(C)COc1ccc(-c2ccccc2)cc1` (stereo not given), the growth in [1] was 101%; in [2], 97.9%; in [3] it was 118%; in [4], 103%; in experiment [5] it was 104%; in experiment [6], 96.1%. In addition, the growth in experiment [7] was 97.5%; in experiment [8] it was 101%; in experiment [9], 74.3%; in [10] it was 92.1%.

`COc1cc2c(cc1-c1c(C)noc1C)ncc1nc(C3CCCCC3)n([C@@H](C)COC(F)F)c12`: the growth in experiment [1] is 61%; in experiment [2], 24.2%; in experiment [3] it was 72.1%; in experiment [4], 41%; in [5] it was 52.2%; in experiment [6] it was 55.6%. Further, the growth in experiment [7] is 45.3%; in [8], 31.6%; in experiment [9], 28.2%; in [10], 34.7%.

In the case of `COc1cc2nc(Cl)nc(Nc3cccc(C(=O)/C=C/c4ccccc4)c3)c2cc1OC`, the growth is 87.7% in experiment [1]; 9.16% (active) in experiment [2]; 78% in [3]; 67.6% in [4]; 68.4% in [5]; 85.9% in [6]. For the same molecule, the growth in experiment [7] was 69.5%; in [8], 2.74% (active); in experiment [9], 96.5%; in experiment [10], 51.2%.

For the molecule `C=C(C)[C@@H]1CC[C@]2(C=NCCCNCCCCNCCCN)CC[C@]3(C)[C@H](CC[C@@H]4[C@@]5(C)CCCNC(C)(C)[C@@H]5CC[C@]43C)[C@@H]12`, the growth was 101% in experiment [1]; 20.1% in [2]; 103% in experiment [3]; 104% in [4]; 110% in experiment [5]; 102% in [6]. In addition, the growth in experiment [7] is 91.2%; in experiment [8], 95.3%; in [9] it was 107%; in experiment [10], 98.5%.

As for `C[C@@H](C(=O)O)c1ccc2c3cc(Cl)ccc3n(Cc3cc(=O)oc4ccc(Cl)cc34)c2c1`, the growth was 103% in experiment [1]; 98.2% in experiment [2]; 89.5% in experiment [3]; 106% in experiment [4]; 116% in experiment [5]; 93.4% in experiment [6]. For the same molecule, the growth was 103% in experiment [7], 102% in experiment [8], 104% in experiment [9] and 100% in [10].

For `C=C(C)[C@@H]1CC[C@]2(C(=O)N3CCN(C)CC3)CC[C@]3(C)[C@H](CC[C@@H]4[C@@]5(C)C/C(=C/c6ccc(C(F)(F)F)cc6)C(=O)C(C)(C)[C@@H]5CC[C@]43C)[C@@H]12`, the growth in experiment [1] is 104%; in experiment [2] it was 72.9%; in experiment [3], 90.8%; in [4] it was 94.9%; in [5] it was 97.4%; in experiment [6], 92.8%. For the same molecule, the growth was 101% in [7], 88.6% in experiment [8], 98.5% in experiment [9] and 94.8% in experiment [10].

On to `Cc1cc(N(CCCNc2ccnc3cc(Cl)ccc23)Cc2ccco2)nc(Cl)n1`, for which the growth in [1] was 71.6%; in [2] it was 9.75% (active); in experiment [3], 74%; in [4] it was 61.7%; in [5] it was 71.1%; in [6], 72.7%. Also, the growth was 42.3% in experiment [7], 54.3% in experiment [8], 59.9% in experiment [9] and 46.4% in experiment [10].

On to `Cn1cc(-c2csc(-c3cn(CCCN4CCCCC4)c4ccccc34)n2)c2cccnc21`, for which the growth was -52.5% (active) in experiment [1]; -70% (active) in experiment [2]; -78.6% (active) in experiment [3]; -81.4% (active) in experiment [4]; -78.6% (active) in experiment [5]; -25.6% (active) in [6]. Also, the growth in experiment [7] was 32%; in experiment [8], -88.6% (active); in experiment [9], -80.3% (active); in experiment [10], -80.9% (active).

As for `Cc1ccc(Sc2sc(-c3ccccc3)nc2[P+](c2ccccc2)(c2ccccc2)c2ccccc2)cc1`, the growth in experiment [1] was 10.7%; in experiment [2], 2.4% (active); in experiment [3], -22.4% (active); in [4], -29.5% (active); in [5] it was -21.5% (active); in [6], 15.5%. Besides, the growth in [7] was -20.9% (active); in experiment [8], 11.8%; in [9] it was 2.98% (active); in experiment [10], -7.46% (active).
